Each structure is given as a SMILES string.

Some test systems named below: ZAK; ZAP70; p38-delta.
Settings in all cases: concentration: 1 μM, replicates: in singlicate; n = 1
Another assay has as its system T1, p38-alpha.
T1 construct: gene MAPK14

Another assay deals with T2, p38-beta.
T2 construct: gene MAPK11

A further assay has as its system T3, p38-gamma.
T3 construct: gene MAPK12
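Also: KINOMEscan kinase panel screen.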

As for `O=C(Nc1cccc(-c2nn3ncccc3c2-c2ccnc(Nc3ccccc3)n2)c1)c1c(F)cccc1F` [GSK198271], the “%Inh” value in the assay with ZAK is given as 96.6%; in the assay with ZAP70, 0%; in the assay with p38-alpha it was 99.3%; in the assay with p38-beta, 99.2%; in the assay with p38-delta, 77%; with p38-gamma it was 0%.

For the compound `CCc1ccc(-c2ccc3c(c2)-c2c(cnn2C)S(=O)(=O)N3C)cc1`, the “%Inh” value in the assay with ZAK was found to be 3%; in the assay with ZAP70 it was 0%; in the assay with p38-alpha, 9%; with p38-beta, 4%; in the assay with p38-delta it was 23%; in the assay on p38-gamma it was 14%.

Consider `Cl.c1ccc(-c2ccc3c(Nc4ccc5[nH]ccc5c4)ccnc3c2)nc1` [GW440138], for which the “%Inh” value with ZAK was 0%; with ZAP70 it was 49%; in the assay with p38-alpha, 20%; in the assay with p38-beta it was 0%; in the assay on p38-delta, 41%; with p38-gamma it was 0%.

With `CSc1cccc2c(-c3ccncn3)c(-c3ccc(F)cc3)nn12` [GW514786], the “%Inh” value is listed as 0% in the assay on ZAK; 8% with ZAP70; 98% in the assay with p38-alpha; 29% in the assay on p38-beta; 38% in the assay with p38-delta; 2% in the assay on p38-gamma.

Regarding `COC(=O)Nc1nc2cc(Oc3ccc(NC(=O)Nc4cc(C(F)(F)F)ccc4F)cn3)ccc2[nH]1.Cl.Cl` [GW681170], the “%Inh” value with ZAK turned out to be 92%; in the assay with ZAP70 it was 0%; with p38-alpha, 70%; in the assay on p38-beta, 34%; with p38-delta it was 75%; with p38-gamma it was 42%.

With `CCCCc1nn2ncccc2c1-c1ccnc(Nc2ccc(N3CCN(C)CC3)cc2)n1` [GW684941], the “%Inh” value in the assay with ZAK is 51%; in the assay on ZAP70 it was 0%; with p38-alpha it was 94.2%; with p38-beta, 43%; in the assay with p38-delta, 21%; in the assay on p38-gamma it was 0%.

Consider `COc1cccc(-c2ccc3c(NC(=O)C4CC4)n[nH]c3n2)c1` [SB-710903], for which the “%Inh” value with ZAK came out at 0%; in the assay with ZAP70, 48%; in the assay with p38-alpha it was 23%; in the assay with p38-beta it was 0%; in the assay on p38-delta it was 40%; in the assay with p38-gamma, 0%.

Consider `Cc1ccc(C(=O)Nc2ccc(Nc3ccnc4cc(-c5nccs5)ccc34)cc2O)cc1.Cl` [GW494702], for which the “%Inh” value is reported as 63% with ZAK; 33% in the assay on ZAP70; 0% with p38-alpha; 0% in the assay with p38-beta; 21% in the assay on p38-delta; 19% in the assay with p38-gamma.

Take `COC(=O)Nc1nc2ccc(Oc3ccc(NC(=O)Nc4cc(C(F)(F)F)ccc4F)cc3)cc2n1C.Cl` [GW692089]: the “%Inh” value with ZAK came out at 87%; in the assay with ZAP70, 0%; in the assay on p38-alpha, 57%; in the assay on p38-beta, 16%; in the assay on p38-delta, 0%; in the assay on p38-gamma, 44%.

In the case of `Oc1cc(Nc2ccnc3cc(I)ccc23)ccc1F` [GW552771], the “%Inh” value was found to be 73% in the assay on ZAK; 0% in the assay on ZAP70; 4% with p38-alpha; 0% in the assay on p38-beta; 27% in the assay with p38-delta; 0% with p38-gamma.

For the compound `COc1ccc(CNC(=O)NC2CCN(c3ccnc(Nc4ccc(F)cc4)n3)CC2)cc1` [GSK1379788], the “%Inh” value is 0% in the assay with ZAK; 4% in the assay with ZAP70; 19% in the assay with p38-alpha; 0% in the assay with p38-beta; 29% with p38-delta; 0% with p38-gamma.

As for `CN(C)Cc1ccc(-c2ccc3c(Nc4ccc(Oc5ccccn5)cc4)ccnc3c2)o1` [GW567148], the “%Inh” value with ZAK was 65%; in the assay on ZAP70 it was 0%; with p38-alpha, 0%; in the assay on p38-beta, 0%; in the assay on p38-delta, 38%; with p38-gamma it was 0%.

As for `O=C(Nc1n[nH]c2nc(-c3ccc(O)cc3)ccc12)C1CC1` [SB-710363], the “%Inh” value in the assay with ZAK was 23%; with ZAP70 it was 0%; in the assay with p38-alpha, 0%; with p38-beta, 11%; with p38-delta, 0%; in the assay on p38-gamma it was 20%.

Take `Nc1n[nH]c2cnc(-c3ccccc3)cc12` [SB-642124]: the “%Inh” value in the assay on ZAK is on record as 16%; in the assay on ZAP70, 0%; in the assay on p38-alpha it was 0%; in the assay with p38-beta it was 0%; with p38-delta, 28%; with p38-gamma, 0%.

Turning to `C[C@@H]1CC[C@@H](C(=O)Nc2ccccc2)CN1c1cc(-c2ccc3c(N)n[nH]c3c2)nc(N)n1` [GSK2286062], the “%Inh” value was 0% in the assay on ZAK; 0% in the assay on ZAP70; 28% in the assay with p38-alpha; 0% in the assay on p38-beta; 13% in the assay on p38-delta; 46% in the assay on p38-gamma.

As to `O=C(NC1CCN(c2ccnc(Nc3ccc(F)cc3)n2)C1)c1cc2ccccc2s1` (stereo not drawn) [GSK1379716], the “%Inh” value with ZAK was 20%; in the assay with ZAP70 it was 0%; in the assay with p38-alpha it was 7%; in the assay on p38-beta, 0%; in the assay with p38-delta, 45%; in the assay with p38-gamma it was 67%.

With `COc1ccc(-c2coc3ccc(-c4nnc(SCc5ccc(OC)c(C(F)(F)F)c5)o4)cc23)cc1`, the “%Inh” value in the assay on ZAK is given as 0%; with ZAP70, 0%; in the assay on p38-alpha, 0%; in the assay with p38-beta it was 6%; with p38-delta, 6%; with p38-gamma, 16%.

Turning to `COc1cc(Nc2nccc(N3CCC(NC(=O)Nc4cccc(C(C)=O)c4)C3)n2)cc(OC)c1OC` (stereo not drawn) [GSK1379753], the “%Inh” value with ZAK worked out at 0%; with ZAP70 it was 12%; in the assay with p38-alpha, 0%; with p38-beta, 0%; in the assay with p38-delta, 41%; in the assay on p38-gamma, 0%.

Consider `COCCOCCOc1cc2ncc3c4ccc(C#N)cc4[nH]c3c2cc1OC`, for which the “%Inh” value in the assay on ZAK came to 33%; with ZAP70 it was 0%; in the assay on p38-alpha, 1%; in the assay with p38-beta, 0%; in the assay on p38-delta, 0%; in the assay on p38-gamma, 23%.

`COc1cccc(C(=O)Nc2cccc(Oc3ccc4nc(NC(=O)C5CC5)cn4n3)c2)c1`: the “%Inh” value in the assay on ZAK turned out to be 62%; in the assay with ZAP70 it was 0%; with p38-alpha, 15%; with p38-beta, 16%; in the assay on p38-delta, 32%; in the assay with p38-gamma, 39%.

Regarding `O=C(Nc1cccc(-c2nn3ccccc3c2-c2ccnc(Nc3cccc(C(F)(F)F)c3)n2)c1)c1c(F)cccc1F` [GSK292658], the “%Inh” value with ZAK is on record as 80%; with ZAP70, 0%; in the assay on p38-alpha, 17%; with p38-beta, 32%; in the assay with p38-delta, 24%; with p38-gamma, 0%.

Consider `CCn1c(-c2nonc2N)nc2c(C#CC(C)(C)O)ncc(OCCCCN)c21.O=C(O)C(F)(F)F.O=C(O)C(F)(F)F` [GSK507274], for which the “%Inh” value with ZAK came out at 36%; in the assay on ZAP70, 0%; with p38-alpha it was 0%; in the assay on p38-beta, 0%; in the assay with p38-delta, 27%; in the assay with p38-gamma it was 0%.

`c1ccc(-c2cnc3nccnn23)cc1` [AH20685]: the “%Inh” value with ZAK worked out at 0%; in the assay with ZAP70, 0%; in the assay with p38-alpha, 0%; with p38-beta, 0%; with p38-delta, 20%; in the assay on p38-gamma, 0%.

Regarding `CCS(=O)(=O)c1ccc(OC)c(Nc2nccc(-c3c(-c4cccc(NC(=O)c5c(F)cccc5F)c4)nn4ncccc34)n2)c1` [GSK326180], the “%Inh” value in the assay on ZAK stood at 28%; in the assay with ZAP70, 46%; in the assay on p38-alpha, 99.9%; with p38-beta, 99.6%; with p38-delta, 47%; in the assay on p38-gamma it was 0%.

Regarding `Nc1ncc(-c2ccc3nccc(-c4ccncc4)c3c2)cc1S(=O)(=O)N1CCOCC1` [GSK1627798], the “%Inh” value in the assay on ZAK, with ZAP70, in the assay on p38-alpha, in the assay with p38-beta, in the assay on p38-delta and with p38-gamma was 0% each time.

Take `CN(C)S(=O)(=O)c1cc(-c2ccc3nccc(-c4cccc(S(N)(=O)=O)c4)c3c2)cnc1N` [GSK1669921]: the “%Inh” value is 0% in the assay with ZAK; 4% in the assay on ZAP70; 0% in the assay on p38-alpha; 0% in the assay on p38-beta; 44% in the assay on p38-delta; 23% with p38-gamma.

On to `c1ccc(Oc2ccc(Nc3ccnc4cc(-c5ccc(CNCCN6CCOCC6)o5)ccc34)cc2)nc1` [GW567145], for which the “%Inh” value in the assay on ZAK is 77%; in the assay with ZAP70 it was 0%; in the assay with p38-alpha it was 20%; in the assay with p38-beta, 0%; in the assay on p38-delta it was 0%; in the assay on p38-gamma it was 0%.

For the compound `c1ccc(-c2n[nH]cc2Nc2ccnc3ccccc23)nc1` [GW694077], the “%Inh” value is 0% in the assay with ZAK; 0% with ZAP70; 2% with p38-alpha; 0% in the assay with p38-beta; 0% in the assay with p38-delta; 0% with p38-gamma.

Consider `Cl.Cl.NCC(NCc1ccc(-c2ccnc3[nH]ccc23)s1)c1ccccc1` (stereo not drawn) [GSK1321565], for which the “%Inh” value in the assay on ZAK is on record as 15%; in the assay on ZAP70, 0%; with p38-alpha it was 27%; in the assay on p38-beta, 0%; in the assay with p38-delta, 3%; in the assay on p38-gamma it was 0%.

`Cl.Cl.NCC(NC(=O)c1cc(-c2ccccc2)c(-c2ccnc3[nH]ccc23)s1)c1ccccc1` (stereo not drawn) [GSK1321561]: the “%Inh” value in the assay with ZAK is 46%; in the assay with ZAP70, 0%; in the assay with p38-alpha it was 0%; in the assay with p38-beta, 0%; in the assay with p38-delta it was 47%; in the assay with p38-gamma, 0%.

`COc1cc2c(cc1OCCN1CCNCC1)ncc1c3ccc(C#N)cc3[nH]c21`: the “%Inh” value in the assay with ZAK came to 8%; in the assay with ZAP70, 28%; with p38-alpha it was 9%; in the assay with p38-beta it was 3%; with p38-delta it was 0%; in the assay on p38-gamma, 30%.

For the compound `Cn1cc(-c2ccc3c(c2)CCN3C(=O)Cc2cccc(Cl)c2)c2c(N)ncnc21` [GSK2606590], the “%Inh” value in the assay with ZAK came to 0%; in the assay with ZAP70 it was 0%; in the assay on p38-alpha, 0%; in the assay on p38-beta it was 0%; in the assay on p38-delta it was 57%; with p38-gamma, 29%.

With `Nc1ncc(-c2cccnc2)c2scc(-c3ccc4c(c3)CCN4C(=O)Cc3ccccc3)c12` [GSK683281], the “%Inh” value amounted to 9% with ZAK; 0% in the assay with ZAP70; 4% in the assay with p38-alpha; 0% with p38-beta; 71% in the assay with p38-delta; 0% in the assay on p38-gamma.

Take `COc1cc(Nc2nccc(-c3c(-c4cccc(NC(=O)c5c(F)cccc5F)c4)nn4ccccc34)n2)cc(OC)c1OC` [GSK323521]: the “%Inh” value worked out at 0% in the assay with ZAK; 0% with ZAP70; 0% in the assay with p38-alpha; 7% with p38-beta; 43% with p38-delta; 42% in the assay on p38-gamma.

Consider `CN1CCN(Cc2cccc(-c3ccc4c(Nc5ccc(Oc6ccccc6)cc5)ccnc4c3)c2)CC1` [GW578342], for which the “%Inh” value in the assay with ZAK is 79%; in the assay on ZAP70 it was 14%; in the assay on p38-alpha it was 23%; in the assay on p38-beta it was 0%; with p38-delta, 37%; in the assay on p38-gamma it was 2%.

Take `O=C(O)C(F)(F)F.O=C(O)C(F)(F)F.O=c1[nH]ccc2nc(N[C@@H]3CCCNC3)nc(Nc3ccc(S(=O)(=O)N4CCOCC4)cc3)c12` [GSK2177277]: the “%Inh” value in the assay with ZAK is on record as 0%; in the assay on ZAP70 it was 71%; in the assay with p38-alpha, 0%; with p38-beta, 0%; in the assay on p38-delta, 57%; in the assay with p38-gamma it was 40%.

On to `Cl.NC(=O)c1cccc(Nc2nccc(Nc3ccc(Oc4c(Cl)cccc4Cl)c(Cl)c3)n2)c1` [GW659009], for which the “%Inh” value came to 10% in the assay on ZAK; 0% with ZAP70; 0% with p38-alpha; 100% with p38-beta; 0% in the assay with p38-delta; 0% with p38-gamma.

The record behind these values is PMC5540273 (PLoS ONE, 2017).
